Screening data from PubChem BioAssay.
NR3A LBD binder – NR3A (human) ligand-binding domain modulation; NR3A LBD differential scanning fluorimetry, Tm shift; 0% = protein alone, 100% = glycine-bound protein; Tm shift relative to glycine control, % at 25 µM; 2.5% of 340,000 active; AID 1259313;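 active = melting temperature shift of at least 10% of the positive control shift, at one fixed dose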
CRFR2-BP antag – antagonists of CRF-binding protein/CRF-R2 receptor complex; HEK293 CRF-R2/CRF-BP, CRF-induced calcium fluorescence; inhibition, % at 11.8 µM; 0.59% of 350,000 active;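 active = inhibition of the ligand-induced calcium signal above about 50% at the single tested concentration, limit read from the data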
TMEM16A act – mouse TMEM16A channel activation, primary screen; HEK293 TMEM16A/YFP-H148Q/I152L, iodide quench fluorescence; hits give low values; 0.3% of 340,000 active; B-score at 10 µM;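 active = fluorescence-ratio B-score plate-corrected deviation score at least 3 library SD below zero, with starting fluorescence score within 5 deviations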;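 also: channel opened by trigger with iodide after compound preincubation; score built on the fluorescence ratio of max minus min over baseline; more negative score means more quench and so TMEM16A activation or potentiation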
ANO1 block – mouse TMEM16A channel inhibition, primary screen; Q8BHY3; HEK293 TMEM16A/YFP iodide influx fluorescence, ionomycin; normalized B-score (activity score, 25-100; higher = stronger inhibition) at 10 µM; 1.2% of 310,000 active;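 active = ratio plate-corrected score three or more library SD toward inhibition, starting fluorescence score within five deviations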;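 also: score derived from kinetic fluorescence span divided by baseline fluorescence per well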
MPTP inh – inhibitors of mitochondrial permeability transition pore; 1.4% of 360,000 active; isolated mouse mitochondria, Ca2+ swelling absorbance, 30 min; inhibition, % at 10 µM;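 active = inhibition of 50% or more, scaled per plate between neutral and stimulator controls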;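 also: 0% = DMSO wells given calcium and 100% = 1 mM EGTA wells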
CRFR2-BP ag – CRF-BP/CRF-R2 complex agonism. HEK293 CRF-R2/CRF-BP, calcium dye fluorescence (FLIPR); percent of saturating CRF peptide response. activation, % at 13.2 µM. 0.46% of 350,000 active;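 active = activation of at least 50%, plus an integration ratio under a set limit after plate pattern correction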;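 also: plate controls were neutral control wells without compound for no effect and CRF at EC100 for full effect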
Active calls of the source: *; i = inactive; / = not tested or not shown. Hits are enriched below; roughly 5.1% of the tested compounds scored in any of these assays.

SMILES	NR3A LBD binder	CRFR2-BP antag	TMEM16A act	ANO1 block	MPTP inh	CRFR2-BP ag
O=C(NC(=S)Nc1cc(Cl)ccc1O)c1cccc(Br)c1	18*	6	i	i	0	6
COc1ccccc1C1CC(c2c(-c3ccccc3)c3cc(Cl)ccc3[nH]c2=O)=NN1S(C)(=O)=O (stereo unspecified)	25*	-43	i	i	2	4
COc1ccc(C(=O)C=Cc2ccc3c(c2)OCO3)cc1OC	/	-10	/	/	0	-2
COc1cccc(NC(=O)CCC(=O)Nc2cc(OC)c(NC(=O)c3cccs3)cc2OC)c1	-1	9	i	/	-2	-2
C=CCn1c(SCC(=O)Nc2sccc2C(N)=O)nc2ccc(Cl)cc2c1=O	1	8	i	i	1	0
CC(NC(=O)COC(=O)Cc1ccc(Cl)cc1)c1ccccc1 (stereo unspecified)	-4	-4	i	/	-2	-4
O=C(N=Nc1c(O)[nH]c2ccc(Br)cc12)c1cc(-c2cccc3ccccc23)n[nH]1	16*	-17	i	i	0	1
O=C(NN=C1CCCCCC1)c1c[nH]c2ccccc12	20*	1	i	i	-18	2
COCC(=O)N1C[C@H]2CON(C)[C@H]2C[C@H]1c1ccc(N2CCCCC2)cc1	/	/	/	/	0	/
Cc1cccc(N2C(=O)c3cccc4c(N(C)CCO)ccc(c34)C2=O)c1	-22	-216	i	i	0	191*
O=C(Nc1nc2c(F)cccc2s1)C1CC1	2	-9	i	i	-3	3
Cc1cccc(NC(=O)c2cc(-c3cc(C)cc(C)c3O)n[nH]2)c1	36*	0	i	i	23	1
COC(=O)C1=C(C)N(c2ccc(OC)cc2)C(C)=C(C(=O)OC)C1c1ccccc1	1	52*	i	i	2	-3
O=C(NN=Cc1ccc2c(c1)OCO2)c1ccncc1	25*	-3	i	/	-2	-3
Cc1ccc(-c2csc3nnc(SCC(=O)N4CCN(Cc5ccccc5)CC4)n23)cc1	0	66*	i	i	0	-5
O=C(N/N=C/c1c[nH]c2ccccc12)c1cc(Cl)ccc1O	36*	-16	i	i	0	5
CN(C)CCn1c(N)nc2ccccc21	2	7	i	i	2	0
CCOC(=O)c1cccc(P(C)(C)=O)c1	22*	6	i	i	0	0
COc1cc(CCN(C(=O)c2cc3ccccc3[nH]2)C(C)c2nc3ccccc3[nH]2)cc(OC)c1 (stereo unspecified)	/	/	/	/	0	/
CC(C)=CCC/C(C)=C/CC/C(C)=C/COc1ccc2ccc(=O)oc2c1	-8	26	i	/	-1	0
O=C(CN1CCN(S(=O)(=O)c2cccc(Br)c2)CC1)N1CCCCC1	-1	5	i	/	0	0
O=C(Cn1nc(-c2ccccc2)ccc1=O)N1CCCCC1	0	-13	i	i	-1	0
Cc1ccc(-c2noc(CN3CCC(C(N)=O)CC3)n2)cc1	-2	-55	i	i	-2	51*
CC(C)(C)C(=O)Nc1ccc(S(=O)(=O)N2CCC(c3nc4ccccc4[nH]3)CC2)cc1	20*	8	i	i	-1	4
Fc1ccc(-c2csc(Nc3ccccn3)n2)c(F)c1	32*	-6	i	i	2	0
O=C(NCc1ccccn1)c1coc(=O)c(Br)c1	0	-15	i	100*	0	-1
Oc1ccc(N=Nc2n[nH]c(-c3ccc(Br)cc3)n2)cc1	27*	-9	i	i	2	-1
